Test results taken from paper PMC4552634, “A New Set of Chemical Starting Points with Plasmodium falciparum Transmission-Blocking Potential for Antimalarial Drug Discovery” (PLoS ONE, 2015).
About 3,200 (25%) of roughly 13,000 compounds showed an effect of 50% or more. The list shows a part of the results.

Test system: P. falciparum stage V gametocytes
Parameters: BacTiter-Glo ATP luminescence viability of purified stage V gametocytes in 384-well plates, per cent inhibition versus DMSO
Conditions: 48 h, 5 µM; inhibitor

SMILES	% Inhibition [%]
FC(F)(F)c1ccc2[nH]c(-c3ccc(-c4ccc(CN5CCN(c6cnccn6)CC5)cc4)cc3)nc2c1.O=C(O)C(F)(F)F [TCMDC-132678]	-10.34
CC1(C)N=C(N)N=C(N)N1OCCCOc1ccccc1Cl [TCMDC-131739]	-0.9938
Cc1cc(O)c(CN2CCN(Cc3cccs3)CC2)cc1C(C)C [TCMDC-124883]	-57.78
c1ccc(C(OCCC2CCN(Cc3cccc4cccnc34)CC2)c2ccccc2)cc1 [TCMDC-136047]	-51.83
C[C@@H]1CN(C(c2cccc(O)c2)c2cccc(C(=O)N(C)c3cccc(F)c3)c2)[C@@H](C)CN1C(c1cccc(O)c1)c1cccc(C(=O)N(C)c2cccc(F)c2)c1 (stereo partly drawn) [TCMDC-137248]	-16.24
Cc1cccc2nc(-c3ccc(-c4cccc(CN5CCC(CO)CC5)c4)s3)[nH]c12.O=C(O)C(F)(F)F [TCMDC-133122]	24.91
CC(C)COc1ccc(Cl)cc1Cc1ccc(-c2nc3ccc(CCN4CCCC4)cc3[nH]2)o1 [TCMDC-136890]	21.95
CN(CCN1CCCC1)c1nc2ccc(-n3cnc4cc(-c5ccc(Cl)cc5)sc4c3=O)cc2[nH]1 [TCMDC-138918]	5.034
Cc1cc(=O)c(-c2ccc(Sc3ccc(Cl)cc3)cc2)c(C)[nH]1 [TCMDC-137403]	33.38
CN(C)CCNC(=O)c1ccc(-c2ccc3c(Nc4ccccc4)c(C(N)=O)cnc3c2)cc1 [TCMDC-138672]	14.13
CC(C)CN1CCC(COc2ccc3ncn(-c4cc(O[C@H](C)c5ccccc5C(F)(F)F)c(C(N)=O)s4)c3c2)CC1 [TCMDC-135856]	86.18
Cc1cc(OCCCN2CCCC2)ccc1NC(=O)COc1ccc(Cl)cc1C(=O)c1cc(C#N)cc(C(F)(F)F)c1 [TCMDC-138904]	58.86
CCCCCCCN1CCC(CCNc2ccnc3ccc(OC)cc23)CC1 [TCMDC-139197]	97.49
CCC(C)CN1C(=O)C(c2ccccc2)(c2ccccc2)N=C1N (stereo not shown) [TCMDC-136799]	-2.713
FC(F)(F)c1ccc(Nc2nnnc3ccccc23)cc1 [TCMDC-125603]	38.58
CC(C)NCc1ccc(-c2ccc(NC(=O)c3ccc(Cl)cc3)cc2)cc1 [TCMDC-132586]	47.91
CC[C@H]1CN2CC[C@@H]1C[C@H]2[C@H](O)c1cc(-c2cc(Cl)cc(Cl)c2)nc2ccc(OC)cc12 [TCMDC-141351]	45.7
CNC(=O)c1ccccc1Nc1nc(Nc2cccc(CS(C)(=O)=O)c2)ncc1C [TCMDC-133809]	64.95
O=C(Nc1cccc(-c2cccc(-c3nc4ccc(C(F)(F)F)cc4[nH]3)c2)c1)c1ccncc1 [TCMDC-136963]	-4.28
c1ccc2oc(-c3cc4ccncc4cc3OC3CCNCC3)cc2c1 [TCMDC-134160]	92.38
CS(=O)(=O)c1ccc(Nc2ncc(-c3ccc(S(C)(=O)=O)cc3)c(OCC(F)(F)F)n2)cc1 [TCMDC-138524]	24.49
CS(=O)(=O)Nc1ccc2[nH]cc(C3CCN(CCCCCNC(=O)/C=C/c4ccc(Cl)c(Cl)c4)CC3)c2c1 [TCMDC-139325]	-23.44

SMILES	% Inhibition [%]
NCc1ccc(CNCc2ccc(-c3ccc(-c4nc5ccc(F)cc5[nH]4)cc3)cc2)cc1 [TCMDC-132810]	33.23
CNC(=O)c1[nH]c(-c2ccccc2)nc1NC(C)=O [TCMDC-131315]	-0.1444
Cc1ccc2c(c1)c(-c1ccccc1)c(-c1ccccc1)n2CC(O)CN1CCN(CC=Cc2ccccc2)CC1 (stereo not shown) [TCMDC-123998]	27.39
CCn1ccc2c(N3CCCC3=O)cc(C(=O)N[C@@H](Cc3ccccc3)[C@H](O)CNC3CCCCC3)cc21 [TCMDC-135316]	7.868
NC(N)=Nc1ccc(OCCCCCOc2ccc(N=C(N)N)cc2Br)c(Br)c1 [TCMDC-137543]	77.55
CCOC(=O)c1ccc(NC(=O)Nc2cccc(-c3ccc(-c4nc5ccc(C(F)(F)F)cc5[nH]4)cc3)c2)cc1 [TCMDC-133261]	-31.99
CC(Cc1ccc(NC(=O)c2ccc(CNCCc3ccccc3)cc2)cc1)NCCc1cccc(Cl)c1 (stereo not drawn) [TCMDC-139867]	108.4
O=C(Nc1ccc2ccccc2c1)N(CCCn1ccnc1)Cc1csc(-c2ccc(CNCc3ccccc3)cc2)n1 [TCMDC-141798]	15.32
CCCCN(CCCC)CCCCNc1c2ccc(Cl)cc2nc2ccc(OC)cc12 [TCMDC-137460]	99.56
Cc1nc2nc(N)nc(N)c2c(C)c1Cc1ccc(O)cc1 [TCMDC-137637]	-12.62
OCC1CCN(Cc2ccc(-c3cccc(-c4nc5ccccc5[nH]4)c3)cc2)CC1 [TCMDC-132552]	86.93
N#Cc1ccc2c(c1)CN(C1CCC(NC(=O)c3cc(-c4ccc(Cl)cc4)cs3)CC1)CCC2 (stereo not shown) [TCMDC-133504]	5.468
COc1ccc(CC(=O)Nc2ccc(Nc3nc(C)cc(N(C)C)n3)cc2)cc1 [TCMDC-124973]	14.2
CN1CCCC(CN2CCN(Cc3ccc(-c4ccc(-c5nc6ccccc6[nH]5)cc4)cc3)CC2)C1.O=C(O)C(F)(F)F (stereo not shown) [TCMDC-133903]	95.28
O=C(C=Cc1ccc(Cl)c(Cl)c1)NCCCCCN1CCC(CCCNS(=O)(=O)c2ccc(Br)cc2)CC1 [TCMDC-139590]	106.1
CCCc1cc(=O)[nH]c(-n2nc(C)cc2NC(=O)C(CC)c2ccccc2)n1 (stereo not shown) [TCMDC-124941]	11.79
N/C(=N\c1cccc(Cc2ccc([N+](=O)[O-])cc2)n1)Nc1ccccc1 [TCMDC-138952]	90.6
CN(C)CCN(Cc1ccccc1-c1ccc(CNCCc2ccccc2)cc1)C(=O)NC1CCCCC1 [TCMDC-140626]	107.8
CCN(CC)C(=O)C1CCCN(c2cc(C)nc(Nc3ccc(Cl)cc3)n2)C1 (stereo not shown) [TCMDC-132204]	-2.665
CC(=O)Nc1ccc(CN2CCC(N(C)c3cc(NC(=O)c4cccc(F)c4)ccn3)CC2)cc1 [TCMDC-134981]	-20.16
CCCCNC(=O)[C@H](CC1CCCCC1)NC(=O)c1ccc(O)c(-c2ccc(Cl)c(Cl)c2)c1 [TCMDC-140841]	30.41
